hNpr1 antagonist: blocks ANP-stimulated signaling of human Npr1 receptor. AID 1347048. HEK293 hNpr1 GloSensor cGMP, ANP-stimulated luminescence. hit rate 1.6% among 76,000. P16066. Potency, µM (top dose mostly 46.3 µM), most hits filed as inhibitors; calls by dose curve; further: nearly all actives have a fitted effect of over 60% in size
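HEK293 cells stably expressing human Npr1 and cGMP GloSensor pGS-40F, loaded 2 h with 2% GloSensor reagent, given compound 30 min at room temperature. Luminescence read before and 20 min after 0.1 nM hNppA.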
NIH3T3 tox: kills NIH 3T3 cells. NIH 3T3 viability, CellTiter-Glo ATP luminescence, 48-72 h. Potency, µM (top dose mostly 96.7 µM), actives largely listed as inhibitors. hit rate 4.3% among 94,000. AID 1345082; further: nearly all actives have a fitted effect of over 55% in size
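ATP-dependent luminescence (CellTiter-Glo) served as the viability signal for NIH 3T3 cells treated with compound for 48 or 72 hr at 37 °C.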
SNCA viab count: counter-screen for SNCA expression inhibitors: cell viability; Potency, µM (titrated, usually from 57.1 µM), actives largely listed as cytotoxic; AID 1671193; HEK-293-SNCA-luc viability, GF-AFC fluorescence, 24 h; hit rate 0.12% among 150,000; further: nearly all actives have a fitted effect of over 30% in size
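HEK-293-SNCA-luc cells (1500/well) plated 24 h, then exposed 24 h to a dilution series; GF-AFC added 30 min at 37C, fluorescence 405/540 nm; normalised to medium-only and DMSO wells, Hill fit.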
HEK293 tox: HEK 293 cell cytotoxicity | HEK 293 viability, ATP luminescence (CellTiter-Glo), 48-72 h | AID 1345083 | hit rate 6.6% among 94,000 | Potency, µM (highest dose often 115 µM), actives largely listed as inhibitors; further: nearly all actives have a fitted effect of over 60% in size
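250 HEK 293 cells/well; compound by pintool; incubated 48 or 72 hr at 37 degree Celsius; CellTiter-Glo added, 10 min RT, luminescence imaged.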
Luciferase inh: Photinus pyralis luciferase inhibition; purified P. pyralis luciferase, luminescence, biochemical; Potency, µM (top dose mostly 115 µM), most hits filed as inhibitors; hit rate 2.5% among 76,000; further: nearly all actives have a fitted effect of over 65% in size
Target sequence (P08659 whole entry, looked up): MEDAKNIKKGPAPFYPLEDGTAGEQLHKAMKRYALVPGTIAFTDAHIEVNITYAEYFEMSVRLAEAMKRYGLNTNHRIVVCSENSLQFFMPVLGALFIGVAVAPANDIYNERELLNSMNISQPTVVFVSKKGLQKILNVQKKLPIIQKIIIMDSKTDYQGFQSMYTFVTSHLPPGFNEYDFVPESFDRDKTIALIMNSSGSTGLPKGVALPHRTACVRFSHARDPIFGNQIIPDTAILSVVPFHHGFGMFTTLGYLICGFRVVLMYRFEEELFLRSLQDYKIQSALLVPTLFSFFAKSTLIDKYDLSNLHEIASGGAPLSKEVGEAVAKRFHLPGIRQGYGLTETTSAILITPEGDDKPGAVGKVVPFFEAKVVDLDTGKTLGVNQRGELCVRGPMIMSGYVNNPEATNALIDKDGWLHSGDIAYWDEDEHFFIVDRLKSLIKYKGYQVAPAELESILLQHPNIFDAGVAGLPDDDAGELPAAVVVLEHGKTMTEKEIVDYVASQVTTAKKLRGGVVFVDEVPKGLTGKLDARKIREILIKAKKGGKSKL
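Purified P. pyralis luciferase (10nM final) in 50mM Tris acetate pH 7.5, 10mM Mg acetate, 0.01% Tween-20, 0.05% BSA with 10uM D-luciferin and 10uM ATP. Compounds titrated qHTS. Luminescence imaged on CCD.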
SNCA expr inh: SNCA gene expression inhibition | HEK-293 SNCA-luciferase knock-in, luminescence, 24 h | Potency, µM (top dose mostly 57.2 µM), actives largely listed as inhibitors | hit rate 0.17% among 140,000; further: nearly all actives have a fitted effect of over 45% in size
Npr1 antag conf: hNpr1 antagonism, confirmation assay. HEK293 hNpr1 cGMP GloSensor luminescence, ANP-stimulated. Potency, µM (highest dose often 57.6 µM), most hits filed as inhibitors. hit rate 76% among 1,400. shares compounds with hNpr1 antagonist; calls by dose curve; further: nearly all actives have a fitted effect of over 70% in size
NPR2 antag: antagonizes human Npr2, subtype selectivity check; shares compounds with hNpr1 antagonist; HEK293 hNpr2 GloSensor cGMP luminescence, CNP-stimulated; Potency, µM (titrated, usually from 57.6 µM), hits mostly inhibitors; hit rate 67% among 1,400; calls by dose curve; further: nearly all actives have a fitted effect of over 70% in size
FLuc inh counter: inhibits firefly luciferase, false Npr1 antagonist flag | Potency, µM (highest dose often 57.6 µM), most hits filed as inhibitors | purified FLuc enzyme, luminescence, Km substrate | shares compounds with hNpr1 antagonist | hit rate 0.7% among 1,400
GloSensor cGMP: reduces cGMP signal in GloSensor control cells; shares compounds with hNpr1 antagonist; HEK293 GloSensor cGMP, SNP-stimulated, luminescence; Potency, µM (top dose mostly 57.6 µM), hits mostly inhibitors; hit rate 69% among 1,400; AID 1347051; calls by dose curve; further: nearly all actives have a fitted effect of over 70% in size
Of the large screens only hits and unclear results are named; the others gave an inactive call (follow-up assays come after a bar, where shown). Sampled rows, rich in hits. Any-hit rate of the full collection: about 7.2%. Unless noted, the call rests on the fitted dose curve; in most records, active means well fitted curve in the direction sought with a large enough effect; inconclusive means small, poorly fitted or top-dose-only effect, or another doubt; inactive means no such curve, though single readings can be large; an effect the other way counts as inactive or inconclusive.

O=C(c1ccccn1)N1CCN(Cc2ccccc2-c2ccccc2F)CC1	none (no result: hNpr1 antagonist, Luciferase inh)
CCOc1ccccc1C(=O)NC1CCN(c2cc(C(F)(F)F)nc(C)n2)CC1	hNpr1 antagonist inconclusive, NIH3T3 tox inconclusive, HEK293 tox inconclusive | Npr1 antag conf 24µM | NPR2 antag inconclusive | FLuc inh counter inactive | GloSensor cGMP 24µM
Cc1csc(Nc2ccc3ncn(Cc4ccccc4)c(=O)c3n2)n1	NIH3T3 tox inconclusive, SNCA viab count inconclusive, HEK293 tox inconclusive, SNCA expr inh inconclusive
O=C(COc1ccc(F)cc1)N1CC(Oc2cccc(-c3nc(-c4ccccc4)no3)c2)C1	NIH3T3 tox inconclusive, HEK293 tox inconclusive, Luciferase inh inconclusive, SNCA expr inh inconclusive
CCCCOc1ccc(C(=O)N2CCC(Cc3nc(-c4cnccn4)no3)CC2)cc1	hNpr1 antagonist inconclusive, NIH3T3 tox inconclusive, SNCA viab count inconclusive, HEK293 tox inconclusive, SNCA expr inh inconclusive | Npr1 antag conf inconclusive | NPR2 antag inconclusive | FLuc inh counter inactive | GloSensor cGMP inconclusive
Cc1noc(-c2ccco2)c1C(=O)NCc1cccc2ccccc12	hNpr1 antagonist 13µM, NIH3T3 tox inconclusive, HEK293 tox inconclusive | Npr1 antag conf 24µM | NPR2 antag inconclusive | FLuc inh counter inactive | GloSensor cGMP 31µM
Cn1nccc1C(=O)N1CCCN(CCc2ccccc2)c2ccccc21	hNpr1 antagonist inconclusive, NIH3T3 tox inconclusive, HEK293 tox inconclusive | Npr1 antag conf 19µM | NPR2 antag 14µM | FLuc inh counter inactive | GloSensor cGMP inactive
O=C(NCCc1ccccc1)C1CCc2ncc(-c3ccsc3)n2C1 (configuration not stated)	hNpr1 antagonist inconclusive, NIH3T3 tox inconclusive, HEK293 tox inconclusive | Npr1 antag conf inconclusive | NPR2 antag inactive | FLuc inh counter inactive | GloSensor cGMP inactive
COc1ccccc1OCCCN1CC[C@@](C)(O)[C@@H](O)C1	none
CCNc1cc(N2CCC(CCC(=O)N3CCCN(c4ncccn4)CC3)CC2)ncn1	hNpr1 antagonist inconclusive, HEK293 tox inconclusive | Npr1 antag conf 24.3µM | NPR2 antag inconclusive | FLuc inh counter inactive | GloSensor cGMP 24.3µM
Cc1ccc(NC(=O)C2CCN(c3cc(C(F)(F)F)ncn3)CC2)cc1Cl	hNpr1 antagonist 10µM, NIH3T3 tox 17.8µM, HEK293 tox inconclusive | Npr1 antag conf 12.2µM | NPR2 antag 19.3µM | FLuc inh counter inactive | GloSensor cGMP 12.2µM
CCn1nccc1C(=O)N1CCC(CCOc2ccc(F)cc2)C1 (configuration not stated)	hNpr1 antagonist 12.6µM, NIH3T3 tox inconclusive, HEK293 tox 35.5µM | Npr1 antag conf 21.7µM | NPR2 antag 24.3µM | FLuc inh counter inactive | GloSensor cGMP 24.3µM
CCCC(=O)Nc1ccc2c(N3CCOCC3)ncnc2c1	NIH3T3 tox inconclusive
O=C(NCC1CC1)c1nc2c(o1)CCN(Cc1ccc3[nH]ccc3c1)CC2	NIH3T3 tox inconclusive, HEK293 tox inconclusive
CNc1nccc(N2CCC(CC(=O)N3CCN(c4ccccc4C)CC3)CC2)n1	hNpr1 antagonist inconclusive, NIH3T3 tox 44.7µM, HEK293 tox 28.2µM | Npr1 antag conf inconclusive | NPR2 antag inconclusive | FLuc inh counter inactive | GloSensor cGMP inconclusive
Cc1cc(OCCN2CCOCC2)c(C)c2c1CC[C@@H]([C@H](C)C(=O)N1CCCCC1)C2	hNpr1 antagonist 17.8µM, NIH3T3 tox inconclusive, SNCA viab count inconclusive, HEK293 tox 20µM, SNCA expr inh inconclusive | Npr1 antag conf 39.6µM | NPR2 antag 35.3µM | FLuc inh counter inactive | GloSensor cGMP inconclusive
CC1=C[C@@H](CNS(C)(=O)=O)[C@H](C(C)C)C[C@H]1Cc1nc2ccccc2n1C	hNpr1 antagonist 28µM, NIH3T3 tox inconclusive, SNCA viab count inconclusive, HEK293 tox inconclusive, SNCA expr inh inconclusive | Npr1 antag conf 35µM | NPR2 antag 28µM | FLuc inh counter inactive | GloSensor cGMP 31µM
CC1=C[C@@H](CN2CCOCC2)[C@H](C(C)C)C[C@H]1Cc1nnc(-c2ccncc2)o1	hNpr1 antagonist inconclusive, NIH3T3 tox inconclusive, HEK293 tox inconclusive | Npr1 antag conf inconclusive | NPR2 antag inactive | FLuc inh counter inactive | GloSensor cGMP inactive
CC1=C[C@@H](CNC(=O)c2cnccn2)[C@H](C(C)C)C[C@H]1CC(=O)N1CCOCC1	none
CN(C)c1ccc2ncc(Nc3ccc(Oc4ccccc4)cc3)n2n1	hNpr1 antagonist 28µM, NIH3T3 tox 25µM, HEK293 tox 35µM, SNCA expr inh inconclusive | Npr1 antag conf 31µM | NPR2 antag 31µM | FLuc inh counter inactive | GloSensor cGMP 31µM
Nc1nc(C2CC(O)C2)cc(N2CCC(Cc3ccc(F)cc3)CC2)n1 (configuration not stated)	hNpr1 antagonist 11µM, NIH3T3 tox 16µM, HEK293 tox inconclusive | Npr1 antag conf 19µM | NPR2 antag 19µM | FLuc inh counter inactive | GloSensor cGMP 12µM
COc1cc(Cl)ccc1C(=O)N1CCC(Cc2nc(-c3ccc(F)cc3)no2)CC1	hNpr1 antagonist 5.6µM, NIH3T3 tox 11µM, HEK293 tox inconclusive, SNCA expr inh inconclusive | Npr1 antag conf 4.8µM | NPR2 antag 6.1µM | FLuc inh counter inactive | GloSensor cGMP 6.9µM
CC(=O)NC1CCN(Cc2cccc(-c3cccs3)c2)CC1	NIH3T3 tox inconclusive, HEK293 tox inconclusive (no result: hNpr1 antagonist, Luciferase inh)
c1ccc(-n2cc(CN3CCC(Oc4ccncc4)CC3)nn2)cc1	hNpr1 antagonist inconclusive, NIH3T3 tox inconclusive, HEK293 tox inconclusive, SNCA expr inh inconclusive | Npr1 antag conf inconclusive | NPR2 antag inconclusive | FLuc inh counter inactive | GloSensor cGMP inconclusive
CC(=O)Nc1ccc(-c2nnc3n2CCN(C(=O)c2cccc(Cl)c2)C3)cc1	none (no result: hNpr1 antagonist, SNCA viab count, Luciferase inh, SNCA expr inh)
CN1CCN(Cc2nc(C3(O)CCN(C(=O)N4CCOCC4)CC3)cs2)CC1	SNCA expr inh inconclusive

Source: PubChem
